High-throughput results (PubChem BioAssay)
RGS4-Gao reg = modulators of RGS4 binding to Galphao, primary screen, biochemical, multiplexed bead flow cytometry; 220,000 tested, 0.33% active; actives lie on both sides; binding response (% of control), % at 10 µM; Guanine nucleotide-binding protein G(o) subunit alpha (Homo sapiens), P09471; in the data active = binding response below about 49% or above about 150%; inactive = in between;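 also: fluorescent Galphao activated with aluminum fluoride binding bead-coupled RGS4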
Target sequence (P09471 whole entry, looked up): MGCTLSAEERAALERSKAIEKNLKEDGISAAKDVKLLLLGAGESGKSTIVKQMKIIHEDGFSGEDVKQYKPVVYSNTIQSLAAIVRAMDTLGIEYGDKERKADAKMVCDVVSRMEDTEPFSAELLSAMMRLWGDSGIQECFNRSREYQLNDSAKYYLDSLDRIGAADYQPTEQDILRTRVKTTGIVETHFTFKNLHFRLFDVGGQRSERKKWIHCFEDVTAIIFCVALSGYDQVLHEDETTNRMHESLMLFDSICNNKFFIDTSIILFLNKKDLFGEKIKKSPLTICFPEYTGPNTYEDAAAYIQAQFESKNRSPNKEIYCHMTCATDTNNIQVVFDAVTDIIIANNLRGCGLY
RGS7-Gao = RGS7-Galphao binding modulators, primary screen, biochemical, multiplexed bead flow cytometry. actives lie on both sides. binding response (% of control), % at 10 µM. 220,000 tested, 0.35% active. AID 1439, 2008; in the data active = binding response below about 49% or above about 150%; inconclusive = no clear call, values can overlap the other calls; inactive = in between;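 also: fluorescent Galphao held in activated GDP-AlF4 state binding bead-coupled RGS7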
GSH fluor = compound fluorescence on glutathione beads, profiling panel, artefact control, biophysical, 488/530 nm, flow cytometry. 190,000 tested, 0.25% active. AID 1776, 2009. fluorescence (KMESF) at 10 µM. GSH beads flow cytometry, compound fluorescence 488/530 nm; stronger effect = higher value; in the data active = fluorescence above about 89;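 also: glutathione beads carrying GST-tagged Bcl family fusion proteins plus one bare bead set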
RGS16-Gao = modulators of RGS16 binding to Galphao, primary screen, biochemical, human proteins, multiplexed bead flow cytometry. bead-based flow cytometry RGS16-Galphao binding, fluorescence; actives lie on both sides. binding response (% of control), % at 10 µM. 220,000 tested, 0.38% active. AID 1441, 2008;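 also: Galphao activated by GDP with aluminum fluoride before binding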
Target sequence (O15492 whole entry, looked up): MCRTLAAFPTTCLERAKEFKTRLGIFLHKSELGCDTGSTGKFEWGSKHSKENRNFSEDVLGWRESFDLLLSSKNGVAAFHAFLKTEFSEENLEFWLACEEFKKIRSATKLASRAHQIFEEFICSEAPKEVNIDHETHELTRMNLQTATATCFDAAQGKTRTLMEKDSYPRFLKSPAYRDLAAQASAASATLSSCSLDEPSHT
Target sequence (P09471 whole entry, looked up): as the sequence (P09471 whole entry, looked up) above
RGS8-Gao = RGS8-Galphao binding modulators, primary screen, biochemical, multiplexed bead flow cytometry; Guanine nucleotide-binding protein G(o) subunit alpha (Homo sapiens), P09471; actives lie on both sides; response (percent of control binding), % at 10 µM; 220,000 tested, 0.34% active; AID 1423, 2008; in the data active = response below about 60% or above about 140%; inactive = in between;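 also: Galphao activated as the GDP aluminium fluoride complex binding bead-coupled RGS8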
Avidin fluor = green autofluorescence of compounds with avidin beads – biophysical, 488/530 nm, flow cytometry, artefact control, profiling panel; compound fluorescence 488/530 nm; stronger effect = higher value; fluorescence (KMESF) at 10 µM; 220,000 tested, 0.38% active; in the data active = fluorescence above about 47
RGS4-Gao HTS = modulators of RGS–Galpha-o binding, primary screen, biochemical, multiplexed beads, flow cytometry, RGS4/7/8/16/19; shares compounds with RGS16-Gao; multiplexed bead flow cytometry; RGS4–Galpha-o binding response, % at 10 µM; 1,600 tested, 99% active; AID 1504, 2009;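 also: fluorescently labeled Galpha-o bound to GDP with aluminium fluoride binding biotinylated RGS beads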
Avidin counter = disruption of biotin probe capture by avidin, counter-screen for RGS protein interaction modulators, biochemical, flow cytometry, bead-based; shares compounds with RGS16-Gao; streptavidin beads, fluorescein-biotin binding; 1,700 tested, under 10 active; inhibition, % at 10 µM;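 active = inhibition above 50%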;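 also: median green fluorescence of gated singlet beads compared with DMSO control wells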
RGS8-Gao single = RGS8-Galphao binding modulators, confirmation, biochemical, multiplexed bead flow cytometry, single concentration | bead-based flow cytometry RGS8-Galphao binding, fluorescence; actives lie on both sides | 1,700 tested, 3% active | binding response (% of control), % at 10 µM | shares compounds with RGS16-Gao; in the data active = binding response below about 72% or above about 130%; inactive = in between;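 also: Galphao activated as GDP AlF4 complex before binding bead RGS8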
RGS7-Gao confirm = RGS7-Galphao binding modulators, confirmation, biochemical, multiplexed bead flow cytometry, single concentration; response (percent of control binding), % at 10 µM; 1,700 tested, 7.8% active; bead-based flow cytometry RGS7-Galphao binding; actives lie on both sides; shares compounds with RGS16-Gao; in the data active = response below about 75% or above about 130%; inactive = in between;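 also: fluorescent Galphao activated with GDP and aluminum fluoride binding bead-coupled RGS7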
RGS16-Gao single = modulators of RGS16-Galphao protein binding, confirmation, biochemical, single concentration, multiplexed bead flow cytometry; AID 1838, 2009; bead-based flow cytometry; actives lie on both sides; shares compounds with RGS16-Gao; 1,700 tested, 4% active; response (% of control binding), % at 10 µM; in the data active = response below about 74% or above about 130%; inactive = in between;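 also: Galphao activated as the GDP aluminium fluoride complex binding bead-coupled RGS16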
RGS4-Gao confirm = modulators of RGS4-Galphao protein binding, confirmation, biochemical, single concentration, multiplexed bead flow cytometry. shares compounds with RGS16-Gao. actives lie on both sides. binding response (% of control), % at 10 µM. 1,700 tested, 4% active. AID 1840, 2009; in the data active = binding response below about 74% or above about 130%; inactive = in between
RGS19-Gao single = regulators of RGS19-Galphao binding, confirmation, biochemical, single point, multiplexed bead flow cytometry; shares compounds with RGS16-Gao; response (percent of control binding), % at 10 µM; 1,700 tested, 5% active; bead-based flow cytometry RGS19-Galphao binding; actives lie on both sides; in the data active = response below about 50% or above about 160%; inactive = in between
Hits are given with their value; 0 = inactive; ? = inconclusive; - = no result shown; [ ] = remark or other dose. Only some compounds are listed: those with a hit (about 1.2% of all), similar ones and a draw of the others. Unless noted, no rule for the calls is given here.

SMILES	RGS4-Gao reg	RGS7-Gao	GSH fluor	RGS16-Gao	RGS8-Gao	Avidin fluor	Avidin counter	RGS8-Gao single	RGS7-Gao confirm	RGS16-Gao single	RGS4-Gao confirm	RGS19-Gao single	others
O=C(CNCCN1CCOCC1)Nc1ccccc1Sc1ccccc1	0	0	0	227.3[activator]	0	0	0	0	0	0	0	0	RGS4-Gao HTS=109.9
CC(C)c1onc(C(=O)NCCc2ccccc2)c1[N+](=O)[O-]	0	0	0	0	0	0	-	-	-	-	-	-
O=C(NC1CCCCC1)C(c1cccnc1)N(CCc1ccccc1)C(=O)Cc1cccs1 (stereo not drawn)	0	0	0	0	0	0	-	-	-	-	-	-
CC(=O)Nc1ccc(NC(=S)Nc2ccccc2)cc1	-	-	0	-	-	-	0	0	0	0	0	0
CCn1c(=O)n(CC(=O)NC2CCCC(C)C2C)c(=O)c2ccccc21 (stereo not drawn)	0	197.9[activator]	0	0	0	99	-	-	-	-	-	-	RGS4-Gao HTS=119.5
OCCC1CN(Cc2ccc(Oc3ncccn3)cc2)CCN1C1CCCCC1 (stereo not drawn)	0	?	-	0	48	159	0	0	0	0	0	0	RGS4-Gao HTS=147
O=C(O)C1CCCN1S(=O)(=O)c1ccc2[nH]c(=O)c(=O)[nH]c2c1 (stereo not drawn)	157.6[activator]	0	0	0	0	0	0	0	0	0	0	0
Cc1[nH]n(-c2ccccc2)c(=S)c1C=NCCCN=Cc1c(C)[nH]n(-c2ccccc2)c1=S	0	0	0	-0.3	52	0	0	0	0	74	0	47	RGS4-Gao HTS=92
CCOC(=O)C1CCCN(C(=O)Cn2sc3nc(C)cc(C)c3c2=O)C1 (stereo not drawn)	0	0	0	17	58	0	0	61	75	16	73	15	RGS4-Gao HTS=90
Cn1c(=O)c2c(nc(SCCN3CCOCC3)n2Cc2ccc(F)cc2)n(C)c1=O	0	0	0	0	157.9[activator]	0	0	0	0	0	0	0	RGS4-Gao HTS=138.7
CC(C)CNC(=O)COC(=O)CCC(=O)c1ccc(Cl)cc1	0	0	0	0	0	0	-	-	-	-	-	-
Cc1ccc(OCCNS(=O)(=O)c2cccs2)cc1	159[activator]	154[activator]	0	0	0	0	0	0	0	0	0	0
O=C(NCC(=O)N(CC1CCCO1)C(C(=O)NC1CCCCC1)c1ccc(F)cc1)c1ccco1 (stereo not drawn)	165.0[activator]	236.6[activator]	0	0	0	175	0	0	0	0	0	0
Clc1ccccc1Nc1c2c(nc3ncnn13)CCC2	0	0	0	0	0	0	-	-	-	-	-	-
C=CC(=O)NCCCc1cc(C(C)(C)C)c(O)c(C(C)(C)C)c1	0	0	0	0	0	0	-	-	-	-	-	-
O=S(=O)(Nc1cccc(-c2nc3cccnc3s2)c1)c1ccc2c(c1)CCCC2	0	0	0	0	0	0	-	-	-	-	-	-
COc1ccc(CN(C)C2c3ccccc3-c3ccccc32)cc1	0	0	0	186[activator]	0	0	0	0	0	0	0	0	RGS4-Gao HTS=114
CCC(C)(C(=O)NC1CCCC1)N(C(=O)c1cnccn1)c1c(C)n(C)n(-c2ccccc2)c1=O (stereo not drawn)	0	0	0	0	0	0	-	-	-	-	-	-
Cc1ccccc1OCC(=O)N=Nc1c(O)n(C)c2ccccc12	0	?	-	0	0	0	-	-	-	-	-	-
CC(=O)COC(=O)CNC(=O)c1ccc(Br)cc1	0	0	0	-	167[activator]	0	-	-	-	-	-	-	RGS4-Gao HTS=138
O=C(NCCC1=CCCCC1)c1ccc(Cl)cc1	0	0	0	0	0	0	-	-	-	-	-	-
COC(=O)Cc1ccc(NC(=S)NNC(=O)c2ccccc2Br)cc1	0	0	0	0	0	0	-	-	-	-	-	-
Cc1[nH]c2ccccc2c1C(c1ccncc1)N1CCN(c2ccccc2F)CC1 (stereo not drawn)	0	159.6[activator]	0	0	0	92	0	0	0	0	0	0	RGS4-Gao HTS=119.3
COc1ccc(NC(=O)CSc2nc3ccccc3c(=O)n2CCCN2CCC(C)CC2)c(OC)c1	0	0	0	0	0	0	-	-	-	-	-	-
COCCNC(=O)Cn1nc(-c2ccccc2OC)ccc1=O	0	0	0	0	158[activator]	0	0	0	0	0	0	0	RGS4-Gao HTS=133
CC(=O)Nc1ccc(C(=O)OC2CCOC2=O)cc1 (stereo not drawn)	0	0	0	0	0	0	-	-	-	-	-	-
COc1nc(-c2ccccc2)cc(-c2ccccc2)n1	0	206.8[activator]	0	0	0	260	0	0	0	0	0	0	RGS4-Gao HTS=132.6
O=C(Nc1ccc(Cl)cc1Cl)C1=Cc2ccccc2OC1	0	0	0	0	0	0	-	-	-	-	-	-
COC(=O)c1ccc2c(=O)[nH]c(CSc3nnc(C(F)(F)F)n3C)nc2c1	0	0	0	16	0	0	0	0	0	0	0	0	RGS4-Gao HTS=90
